From PubChem BioAssay AID628 (Vanderbilt High Throughput Screening Facility, 2007) come the findings set out here.

In all, about 64,000 compounds went through this assay and about 2,200 (3.4%) were called active. Many of the other results were omitted from the sample, so actives are more common in it than they were. Unmarked numbers belong to inactive results.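 How the source made its calls: active means calcium fluorescence response, raw or row-and-column corrected B-score, differing from the plate sample mean either way at a set confidence level, mostly lower; inactive means the rest.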

The target in the experiment is Muscarinic acetylcholine receptor M1 (Rattus norvegicus) (UniProt P08482). The experiment in a line: blocks the rat M1 muscarinic receptor response to acetylcholine (AID 628). Particulars: CHO-M1 cells, Fluo-4 calcium, ACh EC80 antagonist mode; at 10 µM; hits give low values.
Muscarinic acetylcholine receptor M1 (Rattus norvegicus), sequence (P08482 whole entry, looked up): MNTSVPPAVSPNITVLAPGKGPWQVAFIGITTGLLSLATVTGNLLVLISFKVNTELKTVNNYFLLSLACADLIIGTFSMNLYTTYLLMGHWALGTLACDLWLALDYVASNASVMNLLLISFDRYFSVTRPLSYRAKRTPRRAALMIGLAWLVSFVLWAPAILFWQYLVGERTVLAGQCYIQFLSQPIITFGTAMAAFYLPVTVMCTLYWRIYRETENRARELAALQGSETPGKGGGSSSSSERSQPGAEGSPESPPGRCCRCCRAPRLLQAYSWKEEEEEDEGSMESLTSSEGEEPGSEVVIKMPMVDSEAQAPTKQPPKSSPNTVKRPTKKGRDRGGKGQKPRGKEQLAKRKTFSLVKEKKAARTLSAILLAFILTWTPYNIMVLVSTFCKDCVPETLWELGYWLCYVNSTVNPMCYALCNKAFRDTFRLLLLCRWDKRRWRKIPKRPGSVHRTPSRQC
With `COc1ccc(C2NCc3ccc4c(c3-n3cccc32)OCO4)cc1OC` (stereo not given), the B-score is -4.39 (active).
In the case of `CCOC(=O)CC1=C(C(=O)OCC)C2(C(=O)N1)C(C(=O)OC)=C(N)Oc1ccccc12` (stereo not given) it was 0.186; in that of `COc1ccccc1CN1CCN(C(=O)Cc2ccccc2)CC1`, 0.441.
The value for `Cc1ccc(C)c(NC2=NCCCS2)c1` was -1.64; that for `COc1ccc(CN2CCN(c3ccccc3F)CC2)c(OC)c1` was -2.11 (active); that for `CCc1nc2ccccc2c(=O)n1-c1cccc(OC)c1` was -0.313.
The value for `O=c1c2ccccc2nc(-c2ccco2)n1-c1ccc(Br)cn1` was -0.192.
In the case of `CNP1(NC)=Nc2nn(-c3ccccc3)c(N)c2C(c2ccccc2)=N1`, the B-score is 0.00862.
In the case of `C[N+]12CN3CN(CN(C3)C1)C2` it was 0.464; in that of `CCOC(=O)c1c(C)c(C(=O)N2CCC3(CC2)OCCO3)c(C)n1CC`, 0.059; in that of `CCOC(=O)c1c(N)n(Cc2ccccc2)c2nc3ccccc3nc12`, 0.91.
The value for `CC[N+]1(C)CCCC(OC(=O)C(O)(c2ccccc2)c2ccccc2)C1` (stereo not given) was -11.4 (active); that for `CCN(CC)P(=O)(Oc1cccc(C)c1)N(CC)CC` was 0.467.
The value for `Cc1nc2nc(C)c(CCC(=O)N3CCC4(CC3)OCCO4)c(C)n2n1` was 0.0167; that for `Fc1ccc(N2CCN(Cc3ccc4c(c3)OCO4)CC2)cc1` was -2.36 (active).
Take `CC12CN3CC(C)(CN(C1)C3c1cccs1)C2` (stereo not given): the B-score was -0.259.
In the case of `c1ccc(C2NCc3ccccc3-n3cccc32)cc1` (stereo not given) it was -0.457; in that of `CC(C)c1ccc(O)c(CN2CCN(c3ccccc3)CC2)c1`, 0.336; in that of `COc1ccccc1N=C1SCCCN1C`, 0.926.
In the case of `CC(=NCc1ccc2c(c1)OCO2)c1c(O)[nH]c(=O)[nH]c1=O` it was 0.0855; in that of `CSC1=NP(=S)(SC)N(C)c2nc3n(c21)CCC3` (stereo not given), -0.101.
For `O=C1NC(=O)C(C/C=C/c2ccccc2)C(=O)N1`, the B-score was -0.333.
The value for `CCOC(=O)C1SC2(C(F)(F)C(F)F)CC1(O)c1c(c(OC)c3occc3c1OC)O2` (stereo not given) was -2.3 (active); that for `COc1ccc(C(=O)CC2C(=O)N(C)C(=O)N(C)C2=O)cc1` was -0.22.
The value for `CCC/C(=N\O)c1c[nH]c2ccccc12` was -0.0862.
